Several values for one entry are separate records, joined by “and”; a condition that tells them apart may be missing. Equal entries are not always repeated. This is part of a sample that, as a whole, favours compounds with a hit. Of some 83,000 tested, about 20% had one in any assay.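 Percent growth is the endpoint: 0 to 100 indicates growth inhibition (40 means 60% inhibition), 0 means no net growth, and negative values indicate cell death.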
What was measured:
Assay in all cases: NCI-60 one-dose screen, 48 h (100 = growth as untreated, 0 = no growth, -100 = all killed)
Conditions in all cases: 10 µM unless noted; active = growth percent below 10; inactive = the rest
SR leukemia = system: SR leukemia
RPMI-8226 leukemia = system: RPMI-8226 leukemia
OVCAR-8 ovarian = system: OVCAR-8 ovarian
OVCAR-5 ovarian = system: OVCAR-5 ovarian
OVCAR-4 ovarian = system: OVCAR-4 ovarian
SK-OV-3 ovarian = system: SK-OV-3 ovarian
IGROV1 ovarian = system: IGROV1 ovarian
OVCAR-3 ovarian = system: OVCAR-3 ovarian
HS 578T breast = system: HS 578T breast
NCI/ADR-RES ovarian = system: NCI/ADR-RES ovarian

Measured: growth

CC1(C)CC(=O)NC1=O
inactive: SR leukemia 95.9% | RPMI-8226 leukemia 108% | OVCAR-8 ovarian 98.9% | OVCAR-5 ovarian 94.8% | OVCAR-4 ovarian 102% | SK-OV-3 ovarian 104% | IGROV1 ovarian 110% | OVCAR-3 ovarian 103% | HS 578T breast 112% | NCI/ADR-RES ovarian 103%

O=C(O)COc1ccccc1F
inactive: SR leukemia 99.5% | RPMI-8226 leukemia 98.4% | OVCAR-8 ovarian 116% | OVCAR-5 ovarian 104% | OVCAR-4 ovarian 111% | SK-OV-3 ovarian 119% | IGROV1 ovarian 105% | OVCAR-3 ovarian 108% | HS 578T breast 101% | NCI/ADR-RES ovarian 114%

CC(=O)C[n+]1ccccc1Sc1ccc(Cl)cc1
inactive: SR leukemia 57.4% | RPMI-8226 leukemia 84.7% | OVCAR-8 ovarian 92.8% | OVCAR-5 ovarian 148% | OVCAR-4 ovarian 93.7% | SK-OV-3 ovarian 109% | IGROV1 ovarian 101% | OVCAR-3 ovarian 100% | HS 578T breast 84.3% | NCI/ADR-RES ovarian 111%

COc1ccc(CCNC(=S)NN)cc1OC
inactive: SR leukemia 104% | RPMI-8226 leukemia 99% | OVCAR-8 ovarian 103% | OVCAR-5 ovarian 104% | OVCAR-4 ovarian 99.3% | SK-OV-3 ovarian 121% | IGROV1 ovarian 107% | OVCAR-3 ovarian 108% | HS 578T breast 102% | NCI/ADR-RES ovarian 102%

CC(C)(C(=O)c1cccnc1)c1cccnc1
inactive: SR leukemia 84.7% | RPMI-8226 leukemia 97% and 92.1% | OVCAR-8 ovarian 106% and 104% | OVCAR-5 ovarian 93.5% and 94.5% | OVCAR-4 ovarian 110% and 118% | SK-OV-3 ovarian 109% and 115% | IGROV1 ovarian 107% and 103% | OVCAR-3 ovarian 112% and 118% | HS 578T breast 94.8% and 110% | NCI/ADR-RES ovarian 106% and 67.8%

O=c1[nH]nnc2cc(Cl)ccc12
inactive: SR leukemia 117% and 102% | RPMI-8226 leukemia 112% and 109% | OVCAR-8 ovarian 95.2% and 98.2% | OVCAR-5 ovarian 103% and 96.5% | OVCAR-4 ovarian 124% and 98.8% | SK-OV-3 ovarian 114% and 117% | IGROV1 ovarian 104% and 116% | OVCAR-3 ovarian 100% and 123% | HS 578T breast 126% and 123% | NCI/ADR-RES ovarian 106% and 97.5%

COc1ccc2nccc(Cl)c2c1
inactive: SR leukemia 101% | RPMI-8226 leukemia 110% | OVCAR-8 ovarian 108% | OVCAR-5 ovarian 102% | OVCAR-4 ovarian 118% | SK-OV-3 ovarian 111% | IGROV1 ovarian 105% | OVCAR-3 ovarian 102% | HS 578T breast 103% | NCI/ADR-RES ovarian 104%

COC(=O)c1cc(C(=O)OC)cc([N+](=O)[O-])c1
inactive: SR leukemia 74.7% | RPMI-8226 leukemia 93.8% | OVCAR-8 ovarian 93.5% | OVCAR-5 ovarian 106% | OVCAR-4 ovarian 106% | SK-OV-3 ovarian 98.5% | IGROV1 ovarian 118% | OVCAR-3 ovarian 120% | HS 578T breast 103% | NCI/ADR-RES ovarian 115%

CCOC(=N)c1ccc(C(=N)OCC)cc1
inactive: SR leukemia 91.7% | RPMI-8226 leukemia 109% | OVCAR-8 ovarian 105% | OVCAR-5 ovarian 105% | OVCAR-4 ovarian 106% | SK-OV-3 ovarian 93.2% | IGROV1 ovarian 111% | OVCAR-3 ovarian 124% | HS 578T breast 96.8% | NCI/ADR-RES ovarian 104%

Nc1nc(N)c2cc(S(=O)(=O)c3ccccc3)ccc2n1
inactive: SR leukemia 22% and 47.4% | RPMI-8226 leukemia 51% and 54.5% | OVCAR-8 ovarian 38% and 43.5% | OVCAR-5 ovarian 39.2% and 75.8% | OVCAR-4 ovarian 54% | SK-OV-3 ovarian 62.1% and 52.1% | IGROV1 ovarian 36.6% and 58.6% | OVCAR-3 ovarian 53.9% and 59.7% | HS 578T breast 65.8% and 73.4% | NCI/ADR-RES ovarian 41.2% and 50.2%

COc1ccc(S(=O)(=O)c2ccc(F)cc2)cc1
inactive: SR leukemia 87.4% | RPMI-8226 leukemia 80.7% | OVCAR-8 ovarian 97.3% | OVCAR-5 ovarian 99.9% | OVCAR-4 ovarian 100% | SK-OV-3 ovarian 108% | IGROV1 ovarian 120% | OVCAR-3 ovarian 107% | HS 578T breast 93.9% | NCI/ADR-RES ovarian 95.3%

Cn1c(-c2ccccc2)cc(=O)cc1-c1ccccc1
inactive: SR leukemia 69.5% | RPMI-8226 leukemia 78.9% | OVCAR-8 ovarian 80.1% | OVCAR-5 ovarian 79.2% | OVCAR-4 ovarian 85.6% | SK-OV-3 ovarian 92.4% | IGROV1 ovarian 88% | OVCAR-3 ovarian 122% | HS 578T breast 105% | NCI/ADR-RES ovarian 82.2%
